The panel holds about 83,000 compounds, 20% with a hit somewhere; the sample as a whole holds those more often.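 Growth was measured after 48 h exposure to one concentration of compound in 96-well plates. Values under 10 count as active.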 A number with no mark means an inactive call. Active and inactive are the calls of the source.
The compounds below were run on SNB-19 CNS (assay: NCI-60 one-dose screen, 48 h (100 = growth as untreated, 0 = no growth, -100 = all killed)). Conditions: 10 µM unless noted.

Row | Structure (SMILES) | growth
1 | COc1cc(NC(C)CCCNC(=O)CCC(=O)NCCCNCCCCCCCCCCNCCCNC(=O)CCC(=O)NCCCC(C)Nc2cc(OC)cc3cccnc23)c2ncccc2c1 (stereo not drawn) | 60.5% [8 µM]
2 | O=C(N/N=C/c1ccc(Oc2ccccc2)cc1)c1cnn2c1NC(c1ccccc1)C2 (stereo not drawn) | 61%
3 | Cc1c(C(=O)NCCC(=O)NO)sc2ncnc(Nc3ccc(F)c(Cl)c3)c12 | 98.9%
4 | COc1cc2nc(-c3ccc(C(F)(F)F)cc3)cc(OCCCN3CCOCC3)c2cc1OC | 61%
5 | C=CCN1C(=O)/C(=C/C(=O)OC)S/C1=N\NC(=O)c1cc2ccc1/C=C\c1ccc(cc1)/C=C\2 | 84.7%

What follows are compounds tested on U251 CNS in the same assay as above. Conditions: 10 µM unless noted.

Row | Structure (SMILES) | growth
6 | Cc1cc(C)c(S(=O)(=O)Oc2ccccc2[N+](=O)[O-])c(C)c1 | 29.7%
7 | CCCOc1ccc(/C=N/Nc2cc(C)nc3ccc(Br)cc23)cc1 | 25.7%
8 | COc1ccc2nc(-c3ccc(-c4noc(-c5cc(OC)c(OC)c(OC)c5)n4)cc3)[nH]c2c1 | 25.1%
9 | CCCCCN1C=C/C(=C\C(=O)N(C)c2ccc(Oc3ccccc3)cc2)c2ccccc21 | 80.1%
10 | COc1cc2oc(-c3cccc(C(=O)Nc4ccccc4)c3)cc(=O)c2c(O)c1OC | 36.9%
11 | c1ccc2c(-c3nccs3)c[nH]c2c1 | 103%
12 | O=C(O)c1ccc(NCc2cn(-c3ccc(C(F)(F)F)cc3)nc2-c2ccc(C(=O)O)cc2)cc1 | 99.7%
13 | NS(=O)(=O)c1ccc(CCN2C(=O)C=CC2=O)cc1 | 104%
14 | C/C(=N\Nc1cc(C)nc2ccc(Br)cc12)c1ccc([N+](=O)[O-])cc1 | 20%
15 | CCCCCCNC(=O)Oc1ccc(/C(=C(\C)c2ccccc2)c2ccc(OCCN3CCCCC3)cc2)cc1 | 50.1%
16 | CCCNC(=O)Oc1ccc(/C(=C(\C)c2ccccc2)c2ccc(OCCCN(C)C)cc2)cc1 | 68.8%
17 | O=C1c2ccccc2C(=O)c2c([N+](=O)[O-])ccc(Cl)c21 | 65.6%
18 | O=C1Nc2cc(Cl)ccc2/C1=C\c1c(-c2ccc(F)cc2)nc2ccccn12 | 22.9%
19 | CSc1nc2sc3cccc(Cl)c3n2c(=N)c1C#N | 95.6%
20 | Cc1cccc(C)c1N=c1oc2ccc(Cl)cc2nc1-c1ccccc1O | 94.4%
21 | C=C(C)[C@@H]1CC[C@]2(C(=O)N3CCN(C)CC3)CC[C@]3(C)[C@H](CC[C@@H]4[C@@]5(C)CC[C@H](OCCC#N)C(C)(C)[C@@H]5CC[C@]43C)[C@@H]12 | 43.9%
22 | Cc1cc2nc3c4ccc(Br)cc4n(CCN(C)C)c3nc2cc1C | 15.1%
23 | O=C(/C=C/c1ccc(Cl)cc1)c1ccc(NC(=O)N2CCN(c3cc4c(cc3F)c(=O)c(C(=O)O)cn4C3CC3)CC2)cc1 | 92.4%
24 | CN(C)CCC(=O)c1ccc([N+](=O)[O-])cc1 | 105%

Row | Structure (SMILES) | growth
25 | COc1ccc(-c2nc([C@@H](C)Sc3nc(N)cc(N)n3)c(C)s2)cc1OCCN1CCOCC1 | 91.8%
26 | CCN1CCN(CCNc2nccc(-c3c(-c4cccc(OC)c4)nc4occn34)n2)S1(=O)=O | 113%
27 | NS(=O)(=O)c1ccc(CCN2C(=O)c3cc(Cl)c(Cl)cc3C2=O)cc1 | 102%
28 | COc1ccc(-c2cnc3c(-c4cccc5cnccc45)cnn3c2)cc1 | 56.3%
29 | N#C/C(=C\c1ccc(Cl)cc1)n1nnc2cc(F)c(F)cc21 | 18.1%
30 | C=C1C(=O)O[C@H]2[C@H]1CC/C(CNC(=O)/C=C/c1ccccc1)=C\CC[C@@]1(C)O[C@@H]21 | 46.1%
31 | COc1ccc(-c2nc(S(=O)(=O)c3ccccc3)c(S(=O)CC(=O)N3CCC(C)CC3)o2)cc1 (stereo not drawn) | 66.2%
32 | COC(=O)/C=C1\S/C(=N\NC(=O)c2cc3ccc2/C=C\c2ccc(cc2)/C=C\3)N(c2ccccc2)C1=O | 15.8%
33 | O=C(c1nc2ccccc2[nH]1)C1C(c2ccc(Br)cc2)C2CC3CCCC[C@H]3N2[C@@]12C(=O)Nc1cc(Cl)ccc12 (stereo partly drawn) | 43.9%
34 | Oc1cccc(CCc2ccc(Oc3cc(CCc4cccc(O)c4)cc(O)c3O)cc2)c1 | 74.5%
35 | NC(=NCCCOc1ccc(F)cc1)Nc1ccc(I)cc1 | 78.6%
36 | CN(CCN(C)c1ccc(C(=N)N)cc1)c1ccc(C(=N)N)cc1 | 95.4%
37 | COc1cc(C(=O)Nc2cc3c(cc2Oc2cc(C)cc(C)c2)C(=O)N(C)[C@@H](CC(=O)N(C)O)C(=O)N3)c(Br)c(OC)c1OC | -0.595% (active)
38 | CCNC(=O)Oc1ccc(/C(=C(\C)c2ccccc2)c2ccc(OCCN3CCCCC3)cc2)cc1 | 48.6%
39 | COc1cc(NC(C)CCCNC(=O)CCC(=O)NCCCNCCCCCCCCCCNCCCNC(=O)CCC(=O)NCCCC(C)Nc2cc(OC)cc3cccnc23)c2ncccc2c1 (stereo not drawn) | 50.8% [8 µM]
40 | O=C(N/N=C/c1ccc(Oc2ccccc2)cc1)c1cnn2c1NC(c1ccccc1)C2 (stereo not drawn) | 48.1%
41 | Cc1c(C(=O)NCCC(=O)NO)sc2ncnc(Nc3ccc(F)c(Cl)c3)c12 | 102%
42 | COc1cc2nc(-c3ccc(C(F)(F)F)cc3)cc(OCCCN3CCOCC3)c2cc1OC | 42.6%
43 | C=CCN1C(=O)/C(=C/C(=O)OC)S/C1=N\NC(=O)c1cc2ccc1/C=C\c1ccc(cc1)/C=C\2 | 81.8%

Reference: PubChem BioAssay (NCI)
